A selection: hits, their analogues and other compounds. The true share with any hit is near 1.7%.
GLP1R inv ag – GLP-1 receptor (human) inverse agonism | P43220 | Potency, µM (highest dose often 38.3 µM), for inactives: at the top dose activity change, negative = inhibition, hits mostly inhibitors | HEK293 GLP-1R CRE-luciferase, luminescence, 24 h; GLP-1R form is constitutively active | 410,000 tested, 1.6% active; further: on the % scale 0 is the no-effect control and ±100 the full control effect; nearly all actives have a fitted effect of over 55% in size
Target sequence (P43220 whole entry, looked up): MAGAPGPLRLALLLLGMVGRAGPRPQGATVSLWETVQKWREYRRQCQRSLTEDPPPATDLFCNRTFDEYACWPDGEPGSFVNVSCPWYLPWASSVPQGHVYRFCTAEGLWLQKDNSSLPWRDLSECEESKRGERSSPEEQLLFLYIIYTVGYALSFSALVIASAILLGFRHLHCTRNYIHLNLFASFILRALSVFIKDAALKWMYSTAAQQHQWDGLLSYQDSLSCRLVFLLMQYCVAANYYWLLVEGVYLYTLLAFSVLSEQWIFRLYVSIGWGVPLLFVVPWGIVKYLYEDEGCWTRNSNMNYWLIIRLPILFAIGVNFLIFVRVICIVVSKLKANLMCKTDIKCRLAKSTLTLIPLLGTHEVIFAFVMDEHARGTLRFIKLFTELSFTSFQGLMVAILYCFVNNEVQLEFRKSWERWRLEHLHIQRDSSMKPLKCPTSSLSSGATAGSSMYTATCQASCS
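Stable HEK293 clone (constitutively active GLP-1R + cAMP-response luciferase); 200 cells/uL plated, 12 h pre-culture, compound 24 hr, 37 deg C/5% CO2; detection reagent 12 min RT; luminescence.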
PTHR1 agonist – PTHR1 (human) receptor agonism. Q03431. HEK293 GP2 PTHR1 cells, GloSensor cAMP luminescence, 1 h. Potency, µM (top dose mostly 115 µM), for inactives: at the highest dose activation, hits mostly activators. 410,000 tested, 0.075% active; further: nearly all actives have a fitted effect of over 55% in size
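HEK-293-derived GP2 cells expressing PTHR1 and a GloSensor cAMP reporter, 3,000/well, plated overnight, given luciferin plus IBMX (each 0.5 mM as added) for 1 h at 37 °C, then compound for 1 h at 37 °C. Luminescence was read after 15 min at room temperature.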
GLP1R ag – agonists of human GLP-1 receptor. HEK293 GLP-1R CRE-luciferase, luminescence, 4-6 h; cells express a hypersensitive GLP-1R form. Potency, µM (top dose mostly 45.6 µM), without a hit: top-dose activation, hits mostly activators. 380,000 tested, 0.007% active; further: % of control where 0% means no effect
HEK293 tox – cytotoxicity in counter-screen for GLP-1R inverse agonists; Potency, µM (doses to about 38.3 µM), inactives show top-dose activity change, negative = inhibition, usual class: inhibitors; 410,000 tested, 0.13% active; HEK293 cAMP-luciferase reporter cells, luminescence, 24 h;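 further: loss of luciferase light is scored as toxicity; on the % scale 0 is the no-effect control and ±100 the full control effect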
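Seeding density was 200 cells/uL; after overnight-length (12 h) culture, 23 nL compounds went on for 24 h at 37 °C. Readout used a luciferase detection reagent, luminescence taken after 12 min at room temperature.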
An asterisk follows results filed as active; i = inactive; u = inconclusive; x = not tested or not shown; [ ] = another dose, or the depositor's remark. The call rests on the fitted dose curve; in most records, active means well fitted curve in the direction sought with a large enough effect; inconclusive means small, poorly fitted or top-dose-only effect, or another doubt; inactive means no such curve, though single readings can be large; an effect the other way counts as inactive or inconclusive. Potency means the concentration at half of the fitted maximal effect.

SMILES	GLP1R inv ag	PTHR1 agonist	GLP1R ag	HEK293 tox
CCN1CCN(Cc2ccc(NC(=O)c3cc(NC(=O)c4nccnc4N)cc(OC)c3)cc2C(F)(F)F)CC1	u	i	-2.5%	30.6%
CCCOc1ccc(CNC(=O)c2ccc3c(c2)N(Cc2ccccc2)CCS3)cc1	u	i	x	0.2%
COc1ccc(-n2c(=O)c3c(c4cc(OC)ccc4n3C)n(Cc3cc(C)ccc3C)c2=O)cc1	6.2%	-23.1%	0.0%	2.5%
O=c1oc2ccccc2n1CCn1c2ccccc2c2nc3ccccc3nc21	2.2%	i	-7.7%	-7.6%
COc1ccccc1NC(=O)Nc1nc(CC(=O)Nc2ccc(OC)c(OC)c2)cs1	7.8%	i	5.7%	7.6%
COc1ccc2c(c1)C1=NN(/C(C)=C/C(C)=O)C(c3ccc(F)cc3)C1CC2 (centres undefined)	0.0%	-70.0%	8.9%	19.8%
COc1ncnc2c1ncn2CCCNCC(c1ccccc1)c1ccccc1	-24.3%	-26.2%	7.0%	-7.7%
Cc1ccc(/C=N\Nc2nc3ccc(Cl)cc3[nH]2)o1	5.01µM*	i	-12.8%	-28.0%
CN1N=C2c3ccccc3CCCC2C1c1ccc(F)cc1 (centres undefined)	7.08µM*	u	8.3%	-26.0%
COc1ccccc1CCNC(=O)C(=O)NCC(c1ccc2c(c1)OCO2)N1CCOCC1 (centres undefined)	9.5%	i	x	8.3%
COc1ccccc1C(=O)Nc1ccc2c(c1)nc(CCNC(=O)c1ccccc1)n2C	u	-12.9%	17.4%	10µM*
Cc1ccc(C(=O)NCCCn2ccnc2)cc1[N+](=O)[O-]	-18.4%	6.4%	-1.5%	1.4%
CC1CCCC(C)N1CCCNC(=O)c1cc2c(s1)-c1ccccc1OC2 (centres undefined)	2µM*	-17.1%	4.9%	-12.4%
CCc1ccccc1NC(=O)C(=O)c1cc(C)n(-c2ccccc2F)c1C	u	-20.0%	x	-2.8%
C[C@@H](NCCCc1cccc(C(F)(F)F)c1)c1cccc2ccccc12	x	x	-13.5%	x
CCN(c1ccccc1)S(=O)(=O)c1ccc(Cl)c(NC(=O)CN2CCCCCC2)c1	1.58µM*	-27.2%	21.3%	-0.3%
CC1(C(=O)Nc2cccc3c2CCCC3)CCN1C(=O)CCC1CCCC1 (centres undefined)	11.2µM*	-46.4%	22.7%	-2.0%
Cc1ccc(C2c3[nH]c4ccccc4c3CCN2C(=O)c2ccc(N(C)C)cc2)cc1 (centres undefined)	u	-1.9%	x	-6.5%
COc1ccc(Cn2c(C3CCCCC3)nc3c(c(=O)c4ccccc4n3C)c2=O)cc1	-17.8%	-38.3%	1.5%	-20.7%
O=C(Cc1c[nH]c2ccccc12)N1CCN(S(=O)(=O)c2cccc(Cl)c2Cl)CC1	10µM*	-26.4%	-2.9%	u
O=C1c2ccccc2S(=O)(=O)N1Cc1nc2ccccc2s1	3.98µM*	-5.5%[57.5 µM]	-20.5%	-6.9%
COc1cc(S(=O)(=O)N2CCCCCC2)c(OC)cc1Br	4.47µM*	-25.7%	2.5%	9.8%
CCOc1ccc(C(=O)c2cn(CC(=O)Nc3ccc(C)c(C)c3)c3ccc(OCC)cc3c2=O)cc1	-3.9%	-3.8%	0.2%	1.8%
O=C(Nc1cccc([N+](=O)[O-])c1)NC1CCCCCCC1	10µM*	-25.8%	4.4%	-5.7%
Cc1ccc(C2c3[nH]c4ccccc4c3CCN2C(=O)Nc2ccc(C)c(C)c2)cc1 (centres undefined)	7.94µM*	-15.0%	x	-7.8%
SMILES	GLP1R inv ag	PTHR1 agonist	GLP1R ag	HEK293 tox
Cc1cccc(N2CCN(C(=O)Cn3nc(Cc4cccnc4)c4ccccc4c3=O)CC2)c1C	u	-94.3%	x	-11.2%
CCC(=O)N(C1=C(NC(C)C)C(=O)c2ccccc2C1=O)C(C)C	9.1%	-35.9%	-0.3%	-17.9%
COc1cccc2[nH]c3c(N4CCCCC4)ncnc3c12	7.6%	-12.5%	23.1%	-22.0%
CC(C)c1cnc2c(c1SCc1ccc([N+](=O)[O-])cc1)c(=O)n(C)c(=O)n2C	15.0%	-34.0%	x	1.5%
CN(CC(=O)Nc1ccc(F)cc1)C(=O)COc1ccc(C(=O)c2ccccc2)cc1	10µM*	i	0.3%	-24.2%
CC(C)CNC(=O)c1nc(-c2ccccc2)n(-c2ccccc2)n1	12.6µM*	-9.0%[57.5 µM]	3.6%	-9.2%
